# Measured values published in ChEMBL document CHEMBL3433997, “St. Jude Leishmania screening dataset” (2016).
# Key:
# Assay type in all cases: functional
# [1] = target: Solute carrier family 2, facilitated glucose transporter member 1 (Homo sapiens) (UniProt P11166); assay: ST_JUDE_LEISH: Cytotoxicity at 2uM final concentration against transgenic Leishmania Mexicana promastigotes LmGLUT1 that are glucose transport deficient and complemented with the human glucose transporter GLUT1. Activity is measured by DNA content using SYBR green in vitro
# [2] = target: Hexose transporter 1 (Plasmodium falciparum) (UniProt O97467); assay: ST_JUDE_LEISH: Cytotoxicity at 2uM final concentration against transgenic Leishmania Mexicana promastigotes LmPfHT that are glucose transport deficient and complemented with the Plasmodium falciparum hexose transporter. Activity is measured by DNA content using SYBR green in vitro
# [3] = target: Glucose transporter (Leishmania mexicana) (UniProt O61059); assay: ST_JUDE_LEISH: Cytotoxicity at 2uM final concentration against transgenic Leishmania Mexicana promastigotes LmGT2 that are glucose transport deficient and complemented with the L. Mexicana glucose transporter 2. Activity is measured by DNA content using SYBR green in vitro
# Sequence of Solute carrier family 2, facilitated glucose transporter member 1 (Homo sapiens) (P11166 whole entry): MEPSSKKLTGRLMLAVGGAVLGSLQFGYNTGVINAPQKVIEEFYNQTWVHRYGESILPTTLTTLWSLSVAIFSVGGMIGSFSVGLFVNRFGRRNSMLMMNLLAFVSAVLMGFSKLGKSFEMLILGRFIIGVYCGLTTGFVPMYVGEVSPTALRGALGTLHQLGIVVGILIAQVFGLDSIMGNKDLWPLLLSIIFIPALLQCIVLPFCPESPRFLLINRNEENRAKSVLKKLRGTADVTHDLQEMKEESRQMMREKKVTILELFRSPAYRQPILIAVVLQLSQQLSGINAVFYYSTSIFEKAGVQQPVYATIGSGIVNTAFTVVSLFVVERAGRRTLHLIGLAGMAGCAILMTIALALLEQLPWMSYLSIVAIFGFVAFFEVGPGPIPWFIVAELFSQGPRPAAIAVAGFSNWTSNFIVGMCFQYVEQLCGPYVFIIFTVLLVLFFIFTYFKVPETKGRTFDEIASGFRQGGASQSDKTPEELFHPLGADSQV
structure (smiles),measurement,setting,value
COc1ccc(CNC(=O)Nc2cc3cc(-c4ccc(CN5CCCC5)cc4)ccc3n3c(C)nnc23)cc1,inhibition,[1],2.37%
same,inhibition,[2],0.34%
same,inhibition,[3],0.89%
CCCC(=O)c1cnc2c(OCCCc3c[nH]cn3)cccc2c1Nc1c(C)cccc1C,inhibition,[1],2.21%
same,inhibition,[2],1.13%
same,inhibition,[3],-1.19%
Cc1cccc(N2C(N)=NC(N)=NC2(C)C)c1C,inhibition,[1],0.74%
same,inhibition,[2],1.41%
same,inhibition,[3],1.09%
N#Cc1ccc(-c2ccc(C(=O)NCCCCN3CCC(c4nc5ccccc5[nH]4)CC3)cc2)cc1,inhibition,[1],2.16%
same,inhibition,[2],2.21%
same,inhibition,[3],2.69%
COc1ccc(CNC(=O)NC2CCN(c3ccnc(Nc4ccc(F)cc4)n3)CC2)cc1,inhibition,[1],0.86%
same,inhibition,[2],1.1%
same,inhibition,[3],0.64%
COc1cccc(C(=O)OC2=C3CCC(=O)C3(C)CCC2=O)c1 (stereo not given),inhibition,[1],5.35%
same,inhibition,[2],4.65%
same,inhibition,[3],6.31%
Cc1cccn2c(=O)c3cc(C(=O)NCCN4CCOCC4)c(=N)n(CCc4ccccc4)c3nc12,inhibition,[1],-0.34%
same,inhibition,[2],2.09%
same,inhibition,[3],0.41%
CS(=O)(=O)c1ccc(CNCc2ccc(-c3ccc(-c4nc5cc(F)ccc5[nH]4)s3)cc2)cc1,inhibition,[1],11.6%
same,inhibition,[2],10.9%
same,inhibition,[3],8.75%
O=C(NCc1cccc(C(F)(F)F)c1)[C@@H]1CCCN1C(=O)c1ccc(O)c(-c2ccc(Cl)c(Cl)c2)c1,inhibition,[1],-0.44%
same,inhibition,[2],-0.25%
same,inhibition,[3],0.24%
c1ccc(-c2cc(NCCCCNc3cc(-c4ccccc4)nc4ccccc34)c3ccccc3n2)cc1,inhibition,[1],6.88%
same,inhibition,[2],7.17%
same,inhibition,[3],6.81%
O=C1CCCN1CCCNCc1ccc(-c2cccc(-c3nc4cc(C(F)(F)F)ccc4[nH]3)c2)cc1,inhibition,[1],1.71%
same,inhibition,[2],-0.32%
same,inhibition,[3],-0.5%
O=C(Cc1ccccn1)Nc1cccc(-c2cccc(-c3nc4cc(C(F)(F)F)ccc4[nH]3)c2)c1,inhibition,[1],0.14%
same,inhibition,[2],1.02%
same,inhibition,[3],-0.1%
O=C(Nc1cccc(OC2CCN(Cc3ccccc3)CC2)c1)Nc1cccc([N+](=O)[O-])c1,inhibition,[1],3.41%
same,inhibition,[2],2.74%
same,inhibition,[3],2.57%
COc1ccc2nc(-c3ccccc3)cc(NCCN(C)C)c2c1,inhibition,[1],8.41%
same,inhibition,[2],9.21%
same,inhibition,[3],4.86%
O=C(Nc1ccc([N+](=O)[O-])cc1)Nc1cc(C(F)(F)F)ccc1F,inhibition,[1],0.91%
same,inhibition,[2],1.47%
same,inhibition,[3],3.15%
OC(c1ccc2ccccc2c1)C1CN(CCc2ccccc2)CCC1(O)c1ccccc1 (stereo not given),inhibition,[1],0.49%
same,inhibition,[2],-3.49%
same,inhibition,[3],0.03%
CC(=O)Nc1ccc(CN2CCC(NC(=O)c3ccc(-c4cccc(Cl)c4)s3)CC2)cc1,inhibition,[1],2.01%
same,inhibition,[2],-0.15%
same,inhibition,[3],2.8%
COc1cc2c(cc1OC)C(c1ccc(Br)cc1)CN(C)CC2 (stereo not given),inhibition,[1],1.39%
same,inhibition,[2],4.21%
same,inhibition,[3],4.35%
COc1ccc(CCCc2nc(N)nc(N)c2-c2ccc(Cl)cc2)cc1,inhibition,[1],6.21%
same,inhibition,[2],6.84%
same,inhibition,[3],3.75%
CN(CCNCc1ccc(-c2cccc(-c3nc4ccccc4[nH]3)c2)cc1)S(C)(=O)=O,inhibition,[1],0.68%
same,inhibition,[2],0.26%
same,inhibition,[3],1.73%
COc1ccc(C(=O)N[C@@H](CC(C)C)C(=O)NC2CC[C@@H](C)N(C(=O)Nc3ccc(Cl)cc3)CC2=O)cc1OCCN1CCOCC1 (stereo not given in full),inhibition,[1],2.44%
same,inhibition,[2],3.66%
same,inhibition,[3],5.16%
CCN(CC)CCCC(C)Nc1ccnc2cc(C#N)ccc12 (stereo not given),inhibition,[1],-0.82%
same,inhibition,[2],-2.04%
same,inhibition,[3],-3.31%
CCCCCCn1c(Sc2ccc(C#N)c([N+](=O)[O-])c2)nnc1-c1cc(OC)cc(OC)c1,inhibition,[1],5.8%
same,inhibition,[2],6.04%
same,inhibition,[3],4.53%
CNC(=O)c1cnc(Nc2ccc3[nH]c(=O)[nH]c3c2)nc1Nc1cccc(OC(C)C)c1,inhibition,[1],-0.17%
same,inhibition,[2],-0.76%
same,inhibition,[3],-0.26%
N#Cc1cncc(-c2nc3c(N4CCC(Cc5ccccc5)CC4)cccc3n2CCNCc2ccccc2)c1,inhibition,[1],5.27%
same,inhibition,[2],4.45%
same,inhibition,[3],6.16%
Cn1c(=O)c2cc(C(=O)NCCCN3CCCCCC3)sc2c2ccccc21,inhibition,[1],2.89%
same,inhibition,[2],4.91%
same,inhibition,[3],5.05%
N#CC1(c2ccccc2)CCN(c2nc(NCCCN3CCCC3=O)nc(N3CCCC4CCCCC43)n2)CC1 (stereo not given),inhibition,[1],2.11%
same,inhibition,[2],2.3%
same,inhibition,[3],-0.55%
N#Cc1ccc(CN2CCC(Oc3ccc(NC(=O)c4cccs4)cc3Cl)C2)cc1 (stereo not given),inhibition,[1],-0.24%
same,inhibition,[2],3.89%
same,inhibition,[3],-0.2%
Oc1ccccc1Nc1nc(NCc2ccco2)c2ccccc2n1,inhibition,[1],15.3%
same,inhibition,[2],13.6%
same,inhibition,[3],4.56%
CC1(C)CCNc2cc(NC(=O)c3ccc(-c4ncccc4C(F)(F)F)cc3)ccc21,inhibition,[1],2.63%
same,inhibition,[2],1.14%
same,inhibition,[3],0.73%
O=C(Cc1ccc(NC(=O)c2ccc(O)c(-c3ccc(Cl)c(Cl)c3)c2)cc1)NCCN1CCOCC1,inhibition,[1],-2.69%
same,inhibition,[2],-1.17%
same,inhibition,[3],-1.61%
CCOc1ccc(C2CCN(CCCCNC(=O)c3ccc(NC(=O)c4ccc(Cl)cc4)cc3)CC2)c(Cl)c1,inhibition,[1],1.99%
same,inhibition,[2],4.55%
same,inhibition,[3],1.92%
O=C(/C=C/c1ccc(Cl)c(Cl)c1)NCCCCCCN1CCN(C(=O)Nc2ccc(F)c(Cl)c2)CC1,inhibition,[1],13.8%
same,inhibition,[2],11.5%
same,inhibition,[3],14.1%
c1ccc2[nH]c(-c3ccc(-c4ccc(CNC5CC5)cc4)s3)nc2c1,inhibition,[1],0.93%
same,inhibition,[2],0.48%
same,inhibition,[3],-2.14%
CCN(CC)CCN(Cc1ccc(-c2ccc(C(F)(F)F)cc2)cc1)C(=O)Cn1c(CCc2c(F)cc(F)cc2F)nc(=O)c2ccccc21,inhibition,[1],-0.61%
same,inhibition,[2],0.48%
same,inhibition,[3],0.56%
